# Assay results as given in PubChem BioAssay (EPA / NIEHS).
# Where “and” joins values, the source holds several entries; their conditions need not be identical. Equal entries are not always repeated. Inconclusive results are not listed. Some structures have more than one record in an assay (separate samples or runs), and their calls can disagree. Calls of active or inactive are those of the source. Rule for the calls, unless noted: active = hit-call score of the fitted dose curve at least 0.9, where 1 is the maximum; inactive = score below 0.9.
# Key:
# [1] = CCTE_Mundy_HCI_Cortical_NOG_BPCount: CCTE's Neurite Outgrowth Assay in rat cortical cells for Branch Point Count, Mundy Lab (AID 2284237);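 for AC50: branch points counted about two days after chemical exposure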
# Summary of the method: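 Measured 50.33 h after dosing, this morphology endpoint uses rat primary cortical cultures labelled for betaIII-tubulin. Branch points are quantified by high-content imaging, with DMSO as negative control and baseline.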
# [2] = CCTE_Mundy_HCI_hNP1_Casp3_7: CCTE's Caspase-Glo 3/7 Assay in human neuroprogenitor cells for Apoptosis, Mundy Lab (AID 2284240)
# Summary of the method: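 Apoptosis is scored by activated caspase-3/7 luminescence in WA09-derived neural progenitor cells, measured 26.5 h after chemical dosing. Values represent gain of signal relative to DMSO vehicle.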
# [3] = CCTE_Mundy_HCI_hNP1_CellTiter: CCTE's Cell Titer-Glo 2 Assay in human neuroprogenitor cells for Viability, Mundy Lab (AID 2284241; active = hit-call score of the fitted dose curve at least 0.9, where 1 is the maximum)
# Summary of the method: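 Human neural progenitor cells (hNP1, WA09-derived) were plated on poly-L-ornithine/laminin and grown 40 to 44 hours at 37 °C, 5% CO2 before chemical addition. Twenty-four hours later, ATP was measured by CellTiter-Glo luminescence; loss of signal versus DMSO indicates reduced viability.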
# [4] = CCTE_Mundy_HCI_Cortical_Synap_Neur_Matur_NeuronCount: CCTE's Synaptogenesis and Neurite Maturation Assay in rat cortical cells for Neuron Count, Mundy Lab (AID 2284242; active = hit-call score of the fitted dose curve at least 0.9, where 1 is the maximum)
# Summary of the method: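 Rat primary cortical cells, AraC added at DIV 5, dosed with media change from DIV 7 to DIV 12. Fixed, Hoechst-stained and immunolabelled for MAP2 and synaptophysin; neuron number counted by high-content imaging, loss fitted versus DMSO.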
# [5] = read-out: Collagen I, COL1A1 (gene 1277); test: BSK_MyoF_CollagenI: BioMAP Diversity Plus: MyoF Assay for Collagen I Biomarker Activity (AID 2284238); conditions: primary human lung fibroblasts
# Summary of the method: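 Primary human lung fibroblasts (MyoF system) treated 24 h; Collagen I quantified by ELISA and fitted in positive direction against DMSO. Parallel SRB total-protein staining assessed overt cytotoxicity.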
# [6] = read-out: Collagen III, COL3A1 (gene 1281); test: BSK_MyoF_CollagenIII: BioMAP Diversity Plus: MyoF Assay for Collagen III Biomarker Activity (AID 2284239); conditions: primary human lung fibroblasts
# Summary of the method: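 Primary human lung fibroblasts (BioMAP MyoF system) exposed 24 h. Collagen III measured by ELISA; positive-direction fit relative to DMSO.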
# [7] = read-out: Interleukin 17F (IL17F), IL17F (gene 112744); test: BSK_BT_xIL17F: BioMAP Diversity Plus: BT Assay for Interleukin 17F (IL17F) Biomarker Activity (AID 2284243); conditions: primary human B cells with PBMC
# Summary of the method: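 Human PBMC co-cultured with B cells, compound exposure 24 h; secreted IL-17F quantified by Luminex xMAP, referenced to DMSO control. PBMC viability measured in parallel by Alamar Blue reduction.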
# [8] = read-out: Actin alpha 1 (ACTA1), ACTA1 (gene 58); test: BSK_MyoF_ACTA1: BioMAP Diversity Plus: MyoF Assay for Actin alpha 1 (ACTA1) Biomarker Activity (AID 2284244); conditions: primary human lung fibroblasts
# Summary of the method: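 Human lung fibroblast (MyoF system) cultures dosed with test chemical; alpha-SMA measured by ELISA 24 h after dosing, normalized to DMSO control. Cytotoxicity tracked in parallel cultures by SRB total-protein staining.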
# [9] = read-out: Interleukin 2 (IL2), IL2 (gene 3558); test: BSK_BT_xIL2: BioMAP Diversity Plus: BT Assay for Interleukin 2 (IL2) Biomarker Activity (AID 2284245); conditions: primary human B cells with PBMC
# Summary of the method: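 Human B cell plus PBMC co-culture, 24 h after chemical dosing; secreted IL-2 quantified by Luminex xMAP multiplex, fitted for signal gain against DMSO baseline.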
# [10] = read-out: Basic fibroblast growth factor (bFGF), FGF2 (gene 2247); test: BSK_MyoF_bFGF: BioMAP Diversity Plus: MyoF Assay for Basic fibroblast growth factor (bFGF) Biomarker Activity (AID 2284246); conditions: primary human lung fibroblasts
# Summary of the method: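 Human lung fibroblast cultures were dosed and measured 24 h later in 96-well format. bFGF biomarker levels quantified by ELISA, with activity fitted in the positive direction against DMSO.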
# [11] = read-out: Collagen IV, COL4A1 (gene 1282); test: BSK_MyoF_CollagenIV: BioMAP Diversity Plus: MyoF Assay for Collagen IV Biomarker Activity (AID 2284247); conditions: primary human lung fibroblasts
# Summary of the method: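 Primary human lung fibroblasts (MyoF system) dosed 24 h; Collagen IV measured by ELISA. Activity fitted in positive direction against DMSO; cytotoxicity tracked by SRB total-protein staining in parallel cultures.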
# [12] = read-out: Monokine induced gamma interferon (MIG), CXCL9 (gene 4283); test: BSK_KF3CT_MIG: BioMAP Diversity Plus: KF3CT Assay for Monokine induced gamma interferon (MIG) Biomarker Activity (AID 2284248); conditions: primary human keratinocytes with fibroblasts
# Summary of the method: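 Human keratinocyte–foreskin fibroblast co-culture; MIG measured by ELISA 24 h after chemical dosing, fitted upward versus DMSO. Cytotoxicity was assessed in parallel cultures by SRB total-protein staining read at 560 nm.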
# [13] = read-out: Vascular cell adhesion molecule 1 (VCAM1), VCAM1 (gene 7412); test: BSK_BF4T_VCAM1: BioMAP Diversity Plus: BF4T Assay for Vascular cell adhesion molecule 1 (VCAM1) Biomarker Activity (AID 2284249); conditions: primary human bronchial epithelial cells with fibroblasts
# Summary of the method: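 Human bronchial epithelial cell and dermal fibroblast co-culture exposed 24 h. VCAM-1 measured by ELISA; parallel SRB total-protein staining for cytotoxicity. Fitted in positive direction relative to DMSO.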
# [14] = read-out: Collagen I, COL1A1 (gene 1277); test: BSK_hDFCGF_CollagenI: BioMAP Diversity Plus: hDFCGF Assay for Collagen I Biomarker Activity (AID 2284250); conditions: primary human foreskin fibroblasts
# Summary of the method: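 Primary human foreskin fibroblasts exposed to chemical for 24 h; Collagen I levels measured by ELISA. Cytotoxicity checked by SRB total-protein staining in parallel cultures.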
# [15] = read-out: Interferon-inducible T-cell alpha chemoattractant (ITAC), CXCL11 (gene 6373); test: BSK_hDFCGF_ITAC: BioMAP Diversity Plus: hDFCGF Assay for Interferon-inducible T-cell alpha chemoattractant (ITAC) Biomarker Activity (AID 2284251); conditions: primary human foreskin fibroblasts
# Summary of the method: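 Fibroblasts (human foreskin, primary) are treated with chemical, cultured 24 h, then assayed for I-TAC by ELISA. Overt toxicity is checked in parallel cultures by sulforhodamine B staining of total protein at the same time point.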
# [16] = read-out: Plasminogen activator inhibitor-1 (PAI1), SERPINE1 (gene 5054); test: BSK_KF3CT_PAI1: BioMAP Diversity Plus: KF3CT Assay for Plasminogen activator inhibitor-1 (PAI1) Biomarker Activity (AID 2284252); conditions: primary human keratinocytes with fibroblasts
# Summary of the method: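 Human keratinocyte/foreskin fibroblast co-culture dosed for 24 h; PAI-1 measured by ELISA, fitted in positive direction against DMSO baseline. Parallel SRB total-protein staining (0.1% SRB, 560 nm) assesses overt cytotoxicity.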
# [17] = read-out: Monocyte Chemoattractant Protein-1 (MCP1), CCL2 (gene 6347); test: BSK_IMphg_MCP1: BioMAP Diversity Plus: IMphg Assay for Monocyte Chemoattractant Protein-1 (MCP1) Biomarker Activity (AID 2284253); conditions: primary human endothelial cells with macrophages
# Summary of the method: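 Human venular endothelial cells co-cultured with macrophages; MCP-1 measured by ELISA 24 hours post-dose and fitted against DMSO. Cytotoxicity monitored by SRB total-protein staining in parallel cultures.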
# [18] = read-out: Interleukin-8 (IL8), CXCL8 (gene 3576); test: BSK_KF3CT_IL8: BioMAP Diversity Plus: KF3CT Assay for Interleukin-8 (IL8) Biomarker Activity (AID 2284254); conditions: primary human keratinocytes with fibroblasts
# Summary of the method: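 Human keratinocyte/foreskin fibroblast co-culture dosed 24 h; IL-8 measured by ELISA relative to DMSO. Parallel cultures stained with SRB for total protein to flag cytotoxicity.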
# [19] = read-out: Macrophage Inflammatory Protein-1 Alpha (MIP1a), CCL3 (gene 6348); test: BSK_IMphg_MIP1a: BioMAP Diversity Plus: IMphg Assay for Macrophage Inflammatory Protein-1 Alpha (MIP1a) Biomarker Activity (AID 2284255); conditions: primary human endothelial cells with macrophages
# Summary of the method: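 Co-culture of human venular endothelial cells and macrophages exposed to compounds for 24 h; MIP-1a measured by ELISA relative to DMSO. Cytotoxicity assessed in parallel cultures by sulforhodamine B total-protein staining at 560 nm.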
# [20] = read-out: Plasminogen activator inhibitor-1 (PAI1), SERPINE1 (gene 5054); test: BSK_MyoF_PAI1: BioMAP Diversity Plus: MyoF Assay for Plasminogen activator inhibitor-1 (PAI1) Biomarker Activity (AID 2284256); conditions: primary human lung fibroblasts;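 note: PAI-1 read 24 h after compound addition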
# Summary of the method: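 Primary human lung fibroblasts treated with chemical for 24 h; PAI-1 levels quantified by ELISA relative to DMSO. Cytotoxicity was assessed in parallel cultures by SRB total-protein staining (0.1% SRB after 10% TCA fixation, 560 nm).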
compound,measurement,setting,value
NC(=O)NO,outcome,[1],inactive
same,outcome,[2],inactive
same,outcome,[3],inactive
same,outcome,[4],inactive
Cn1c(=O)c2c(ncn2C)n(C)c1=O,outcome,[1],inactive
same,outcome,[2],inactive
same,outcome,[3],inactive
same,outcome,[4],inactive
O=P(OC(CCl)CCl)(OC(CCl)CCl)OC(CCl)CCl,AC50,[1],20.8 µM (active)
same,outcome,[2],inactive
same,outcome,[4],inactive
Cn1cnc([N+](=O)[O-])c1Sc1ncnc2nc[nH]c12,outcome,[5],inactive
same,outcome,[6],inactive
same,outcome,[7],inactive
same,AC50,[8],0.254 µM (active)
same,outcome,[8],inactive
same,AC50,[9],9.43 µM (active) and 12.6 µM (active)
same,outcome,[10],inactive
same,outcome,[11],inactive
same,outcome,[12],inactive
same,AC50,[13],12.6 µM (active)
same,outcome,[13],inactive
same,outcome,[14],inactive
same,AC50,[15],3.66 µM (active) and 12.6 µM (active)
same,outcome,[16],inactive
same,outcome,[17],inactive
same,outcome,[18],inactive
same,AC50,[19],12.2 µM (active)
same,outcome,[19],inactive
same,outcome,[20],inactive
O=C1CCC(N2C(=O)c3ccccc3C2=O)C(=O)N1 (stereo not drawn),outcome,[1],inactive
same,outcome,[2],inactive
same,outcome,[3],inactive
same,outcome,[4],inactive
CC[C@H]1OC(=O)[C@H](C)[C@@H](O[C@H]2C[C@@](C)(OC)[C@@H](O)[C@H](C)O2)[C@H](C)[C@@H](O[C@@H]2O[C@H](C)C[C@H](N(C)C)[C@H]2O)[C@](C)(O)C[C@@H](C)C(=O)[C@H](C)[C@@H](O)[C@]1(C)O,outcome,[1],inactive
same,outcome,[2],inactive
same,outcome,[3],inactive
same,outcome,[4],inactive
